# Results taken from PubChem BioAssay (NCI).
# About 79,000 compounds went through this panel and 15% of them were active in at least one assay; those are over-represented in the sample as a whole. Unmarked numbers belong to inactive results. Calls of active or inactive are those of the source. Cut-off read from the data, not from the text of the source: active = growth inhibition above about 70%; inactive = the rest.
# What was measured:
# [1] = NCI Yeast Anticancer Drug Screen. Data for the rad52 strain (AID 147);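 note: 0% = growth of vehicle-treated control cultures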; settings: S. cerevisiae rad52 mutant growth inhibition, hits give high values
# How it was run: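 Vehicle-treated cultures served as the reference for growth inhibition of compound-exposed yeast bearing a DNA repair mutation.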
# [2] = NCI Yeast Anticancer Drug Screen. Data for the wt1 strain (AID 149);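 note: 0% = growth of vehicle-treated wt1 cultures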; settings: S. cerevisiae wt1 strain (SPY 50644) growth inhibition, hits give high values
# How it was run: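 Readout: yeast growth inhibition, normalised to vehicle controls, in the wt1 strain exposed to test compounds.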
# [3] = NCI Yeast Anticancer Drug Screen. Data for the rad50EPP+ strain (AID 151);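 note: 0% = growth of vehicle-treated control cultures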; settings: S. cerevisiae rad50 mutant strain, hits give high values
# How it was run: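 In this screen, rad50EPP+ yeast were exposed to compounds. Growth inhibition was scored against vehicle-treated controls.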
# [4] = NCI Yeast Anticancer Drug Screen. Data for the mgt1 strain (AID 153); settings: S. cerevisiae mgt1 mutant growth inhibition, hits give high values
# How it was run: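 mgt1 strain exposed; growth vs vehicle control recorded as inhibition.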
# [5] = NCI Yeast Anticancer Drug Screen. Data for the rad50 strain (AID 155);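 note: 0% = growth of vehicle-only cultures of the same strain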; settings: S. cerevisiae rad50 strain growth inhibition, hits give high values
# How it was run: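 Compounds were tested on a yeast strain with an engineered DNA damage repair alteration; the reported value is growth inhibition normalised to vehicle treatment.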
# [6] = NCI Yeast Anticancer Drug Screen. Data for the mec2-1 strain (AID 157); settings: S. cerevisiae mec2-1 strain, hits give high values
# How it was run: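 Vehicle-treated cultures served as reference for growth inhibition of compound-exposed mec2-1 yeast.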
# [7] = NCI Yeast Anticancer Drug Screen. Data for the rad14 strain (AID 159);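 note: 0% = growth of vehicle-treated control cultures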; settings: S. cerevisiae rad14 strain growth inhibition, hits give high values
# How it was run: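 Compound-treated yeast with a defined DNA-repair lesion; growth inhibition normalised to vehicle-treated cultures.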
# [8] = NCI Yeast Anticancer Drug Screen. Data for the sgs1 mgt1 strain (AID 161);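 note: 0% = growth of cultures given vehicle only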; settings: S. cerevisiae sgs1 mgt1 strain, hits give high values
# How it was run: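 Read-out: growth inhibition vs vehicle controls. Cells: mutant yeast strain deficient in DNA damage repair.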
# [9] = NCI Yeast Anticancer Drug Screen. Data for the bub3 strain (AID 167); settings: S. cerevisiae bub3 mutant strain, hits give high values
# How it was run: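 Growth of a checkpoint-deficient yeast mutant is measured after compound exposure. Values represent inhibition relative to vehicle.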
# [10] = NCI Yeast Anticancer Drug Screen. Data for the wt2 strain (AID 169);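 note: 0% = growth of vehicle-treated yeast cultures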; settings: S. cerevisiae wt2 strain growth inhibition, hits give high values
# How it was run: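 Inhibition of yeast growth was determined after compound treatment, normalised to controls receiving only vehicle.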
# [11] = NCI Yeast Anticancer Drug Screen. Data for the mlh1 strain (AID 171);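 note: 0% = growth of vehicle-treated control cultures of the same strain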; settings: S. cerevisiae mlh1 strain growth inhibition, hits give high values
# How it was run: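 Vehicle-normalised growth inhibition of a repair- or checkpoint-altered yeast strain following compound treatment.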
# [12] = NCI Yeast Anticancer Drug Screen. Data for the sgs1 strain (AID 173);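 note: 0% = growth of vehicle-only control cultures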; settings: S. cerevisiae sgs1 mutant, hits give high values
# How it was run: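 Screen format: yeast with repair or checkpoint alterations, compound exposure, growth read relative to vehicle.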
# [13] = NCI Yeast Anticancer Drug Screen. Data for the mlh1 rad18 strain (AID 175); settings: S. cerevisiae mlh1 rad18 strain growth inhibition, hits give high values
# How it was run: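 Vehicle-treated cultures served as the reference for growth inhibition in a yeast strain carrying DNA damage repair alterations exposed to each compound.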
# [14] = NCI Yeast Anticancer Drug Screen. Data for the rad18 strain (AID 177); settings: S. cerevisiae rad18 mutant growth inhibition, hits give high values
# How it was run: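 Test articles were incubated with altered yeast defective in DNA damage repair. Results are given as inhibition of growth versus vehicle.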
# [15] = NCI Yeast Anticancer Drug Screen. Data for the CLN2oe strain (AID 163);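 note: 0% = growth of vehicle-only control cultures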; settings: S. cerevisiae CLN2oe strain, hits give high values
# How it was run: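 Inhibition relative to vehicle-treated yeast is reported. Cells: strain with genetic alteration in cell-cycle control, grown with compound.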
# [16] = NCI Yeast Anticancer Drug Screen. Data for the cln2 rad14 strain (AID 165);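 note: 0% = growth equal to vehicle treated cultures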; settings: S. cerevisiae cln2 rad14 strain, hits give high values
# How it was run: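 Each compound was tested on cln2 rad14 yeast. Inhibition of growth was calculated against vehicle-exposed controls.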
# [17] = at 5.0 µM (retest, dose inferred, filed as 0.5)
# [18] = at 50.0 µM (retest, dose inferred, filed as 5.0)
smiles,measurement,setting,value
C=C(C(=C)n1nnc(C(=O)OC)c1C(=O)OC)n1nnc(C(=O)OC)c1C(=O)OC,growth inhibition,[1]; at 1.2 µM,0%
same,growth inhibition,[1]; at 3.7 µM,2%
same,growth inhibition,[1]; at 11.0 µM,3%
same,growth inhibition,[1]; at 33.0 µM,0%
same,growth inhibition,[1]; at 100.0 µM,0%
same,growth inhibition,[2]; at 1.2 µM,-1%
same,growth inhibition,[2]; at 3.7 µM,0%
same,growth inhibition,[2]; at 11.0 µM,1%
same,growth inhibition,[2]; at 33.0 µM,0%
same,growth inhibition,[2]; at 100.0 µM,1%
same,growth inhibition,[3]; at 1.2 µM,0%
same,growth inhibition,[3]; at 3.7 µM,-1%
same,growth inhibition,[3]; at 11.0 µM,-1%
same,growth inhibition,[3]; at 33.0 µM,-2%
same,growth inhibition,[3]; at 100.0 µM,0%
same,growth inhibition,[4]; at 1.2 µM,0%
same,growth inhibition,[4]; at 3.7 µM,5%
same,growth inhibition,[4]; at 11.0 µM,0%
same,growth inhibition,[4]; at 33.0 µM,-1%
same,growth inhibition,[4]; at 100.0 µM,-3%
same,growth inhibition,[5]; at 1.2 µM,0%
same,growth inhibition,[5]; at 3.7 µM,1%
same,growth inhibition,[5]; [17],3%
same,growth inhibition,[5]; at 11.0 µM,0%
same,growth inhibition,[5]; at 33.0 µM,0%
same,growth inhibition,[5]; [18],2%
same,growth inhibition,[5]; at 50.0 µM,27.1%
same,growth inhibition,[5]; at 100.0 µM,-2%
same,growth inhibition,[6]; at 1.2 µM,-5%
same,growth inhibition,[6]; at 3.7 µM,-5%
same,growth inhibition,[6]; [17],-1%
same,growth inhibition,[6]; at 11.0 µM,-3%
same,growth inhibition,[6]; at 33.0 µM,-2%
same,growth inhibition,[6]; [18],-1%
same,growth inhibition,[6]; at 50.0 µM,51.9%
same,growth inhibition,[6]; at 100.0 µM,-5%
same,growth inhibition,[7]; at 1.2 µM,1%
same,growth inhibition,[7]; at 3.7 µM,3%
same,growth inhibition,[7]; at 11.0 µM,3%
same,growth inhibition,[7]; at 33.0 µM,3%
same,growth inhibition,[7]; at 100.0 µM,1%
same,growth inhibition,[8]; [17],10%
same,growth inhibition,[8]; [18],-3%
same,growth inhibition,[8]; at 50.0 µM,51%
same,growth inhibition,[9]; at 1.2 µM,-1%
same,growth inhibition,[9]; at 3.7 µM,-3%
same,growth inhibition,[9]; [17],2%
same,growth inhibition,[9]; at 11.0 µM,-3%
same,growth inhibition,[9]; at 33.0 µM,-5%
same,growth inhibition,[9]; [18],2%
same,growth inhibition,[9]; at 50.0 µM,66.4%
same,growth inhibition,[9]; at 100.0 µM,-4%
same,growth inhibition,[10]; at 1.2 µM,-1%
same,growth inhibition,[10]; at 3.7 µM,-1%
same,growth inhibition,[10]; at 11.0 µM,1%
same,growth inhibition,[10]; at 33.0 µM,-1%
same,growth inhibition,[10]; at 100.0 µM,0%
same,growth inhibition,[11]; at 1.2 µM,-1%
same,growth inhibition,[11]; at 3.7 µM,-2%
same,growth inhibition,[11]; at 11.0 µM,0%
same,growth inhibition,[11]; at 33.0 µM,0%
same,growth inhibition,[11]; at 100.0 µM,0%
same,growth inhibition,[12]; at 1.2 µM,0%
same,growth inhibition,[12]; at 3.7 µM,-1%
same,growth inhibition,[12]; at 11.0 µM,-2%
same,growth inhibition,[12]; at 33.0 µM,0%
same,growth inhibition,[12]; at 100.0 µM,0%
same,growth inhibition,[13]; [17],-2%
same,growth inhibition,[13]; [18],48%
same,growth inhibition,[13]; at 50.0 µM,59.5%
same,growth inhibition,[14]; at 1.2 µM,0%
same,growth inhibition,[14]; at 3.7 µM,0%
same,growth inhibition,[14]; at 11.0 µM,1%
same,growth inhibition,[14]; at 33.0 µM,0%
same,growth inhibition,[14]; at 100.0 µM,-1%
O=C1NC(SSC2=NNC3(C(=O)N2)c2ccccc2-c2ccccc23)=NNC12c1ccccc1-c1ccccc12,growth inhibition,[1]; at 1.2 µM,2%
same,growth inhibition,[1]; at 3.7 µM,-1%
same,growth inhibition,[1]; at 11.0 µM,1%
same,growth inhibition,[1]; at 33.0 µM,8%
same,growth inhibition,[1]; at 100.0 µM,33%
same,growth inhibition,[2]; at 1.2 µM,0%
same,growth inhibition,[2]; at 3.7 µM,0%
same,growth inhibition,[2]; at 11.0 µM,0%
same,growth inhibition,[2]; at 33.0 µM,1%
same,growth inhibition,[2]; at 100.0 µM,5%
same,growth inhibition,[3]; at 1.2 µM,8%
same,growth inhibition,[3]; at 3.7 µM,9%
same,growth inhibition,[3]; at 11.0 µM,20%
same,growth inhibition,[3]; at 33.0 µM,43%
same,growth inhibition,[3]; at 100.0 µM,63%
same,growth inhibition,[5]; at 1.2 µM,-1%
same,growth inhibition,[5]; at 3.7 µM,7%
same,growth inhibition,[5]; [17],-4%
same,growth inhibition,[5]; at 11.0 µM,-13%
same,growth inhibition,[5]; at 33.0 µM,18%
same,growth inhibition,[5]; [18],53%
same,growth inhibition,[5]; at 50.0 µM,96.2% (active)
same,growth inhibition,[5]; at 100.0 µM,37%
same,growth inhibition,[6]; at 1.2 µM,1%
same,growth inhibition,[6]; at 3.7 µM,2%
same,growth inhibition,[6]; [17],-11%
same,growth inhibition,[6]; at 11.0 µM,3%
same,growth inhibition,[6]; at 33.0 µM,7%
same,growth inhibition,[6]; [18],10%
same,growth inhibition,[6]; at 50.0 µM,80% (active)
same,growth inhibition,[6]; at 100.0 µM,13%
same,growth inhibition,[7]; at 1.2 µM,-1%
same,growth inhibition,[7]; at 3.7 µM,-4%
same,growth inhibition,[7]; at 11.0 µM,-1%
same,growth inhibition,[7]; at 33.0 µM,2%
same,growth inhibition,[7]; at 100.0 µM,8%
same,growth inhibition,[8]; [17],-7%
same,growth inhibition,[8]; [18],-23%
same,growth inhibition,[8]; at 50.0 µM,80.5% (active)
same,growth inhibition,[15]; at 1.2 µM,4%
same,growth inhibition,[15]; at 3.7 µM,1%
same,growth inhibition,[15]; at 11.0 µM,1%
same,growth inhibition,[15]; at 33.0 µM,5%
same,growth inhibition,[15]; at 100.0 µM,2%
same,growth inhibition,[16]; [17],0%
same,growth inhibition,[16]; [18],-14%
same,growth inhibition,[16]; at 50.0 µM,51.8%
same,growth inhibition,[9]; at 1.2 µM,4%
same,growth inhibition,[9]; at 3.7 µM,6%
same,growth inhibition,[9]; [17],10%
same,growth inhibition,[9]; at 11.0 µM,7%
same,growth inhibition,[9]; at 33.0 µM,12%
same,growth inhibition,[9]; [18],25%
same,growth inhibition,[9]; at 50.0 µM,86.5% (active)
same,growth inhibition,[9]; at 100.0 µM,12%
same,growth inhibition,[10]; at 1.2 µM,-1%
same,growth inhibition,[10]; at 3.7 µM,-3%
same,growth inhibition,[10]; at 11.0 µM,-3%
same,growth inhibition,[10]; at 33.0 µM,0%
same,growth inhibition,[10]; at 100.0 µM,5%
same,growth inhibition,[11]; at 1.2 µM,3%
same,growth inhibition,[11]; at 3.7 µM,1%
same,growth inhibition,[11]; at 11.0 µM,2%
same,growth inhibition,[11]; at 33.0 µM,8%
same,growth inhibition,[11]; at 100.0 µM,17%
same,growth inhibition,[12]; at 1.2 µM,-4%
same,growth inhibition,[12]; at 3.7 µM,-1%
same,growth inhibition,[12]; at 11.0 µM,-6%
same,growth inhibition,[12]; at 33.0 µM,1%
same,growth inhibition,[12]; at 100.0 µM,11%
same,growth inhibition,[13]; [17],-11%
same,growth inhibition,[13]; [18],-7%
same,growth inhibition,[13]; at 50.0 µM,96.2% (active)
same,growth inhibition,[14]; at 1.2 µM,0%
same,growth inhibition,[14]; at 3.7 µM,3%
same,growth inhibition,[14]; at 11.0 µM,5%
same,growth inhibition,[14]; at 33.0 µM,5%
same,growth inhibition,[14]; at 100.0 µM,9%
